Hits are enriched below; roughly 1.6% of the tested compounds scored in any of these assays.
KCNQ2 inh – blocks the rat KCNQ2 potassium channel. O88943. CHO-K1 KCNQ2, FluxOR thallium flux, 20 min; active compounds read low. B-score at 10 µM. 310,000 compounds, 1.1% hits. AID 2156;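 active = fluorescence ratio B-score at most minus 3 library SDs, with starting brightness B-score within 2 library SDs, cut at about -5.5 in these data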
KCNQ2 pot – KCNQ2 (rat) channel potentiation. O88943. B-score at 10 µM. 310,000 compounds, 0.54% hits. AID 2239. CHO-K1 KCNQ2, FluxOR thallium flux fluorescence; active compounds read high;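 active = fluorescence ratio B-score at least 3 SD of library B-scores, with initial fluorescence B-score within 3 of them, cut at about 5.3 in these data; same plate scores as AID 2156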;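 also: B-score of peak minus minimum over baseline fluorescence ratio after K+ and Tl+ stimulus; positive B-score means potentiation of KCNQ2 with more thallium influx and brighter signal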
Kir21 conf inh – confirmation of mouse Kir2.1 potassium channel inhibitors | shares compounds with KCNQ2 pot | Kir2.1-expressing cells, FluxOR thallium flux fluorescence; active compounds read low | Tl flux remaining, % of negative control (active compounds read low), % at 10 µM | 2,300 compounds, 41% hits | AID 2032;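 active = Primary-screen hit whose thallium flux fell at least 3 control SD below untreated wells in both duplicates, with normal baseline fluorescence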
HEK293 Tl flux – counter-screen for Kir2.1 inhibitors: effect in parental HEK293 cells. shares compounds with KCNQ2 pot. FluxOR thallium flux fluorescence; 0% = unstimulated blank wells. FluxOR signal as % of negative control (100 = no effect), % at 10 µM. 2,300 compounds, 19% hits;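 active = dye signal at least 3 control SD above or below untreated wells in both duplicates, raw fluorescence within 3, either direction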;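 also: percent is based on the flux ratio of peak minus minimum fluorescence over baseline F0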
CHO-K1 ctr – alters thallium flux in parental CHO-K1 cells, KCNQ2 counter-screen; activity increase over 3SD of controls, % at 10 µM; AID 2282; 1,200 compounds, 43% hits; FluxOR thallium flux fluorescence; zero = vehicle mean+3SD, 100% = vehicle-minus-blank window; shares compounds with KCNQ2 pot;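 active = signal rise of at least 3 SD above the untreated control mean, in both duplicate wells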;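 also: counter screen of KCNQ2 potentiator hits so any rise reflects channel-independent effects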
KCNQ1 sel pot – tests whether KCNQ2 potentiators also act on human KCNQ1; AID 2283; CHO KCNQ1 stable, FluxOR thallium flux fluorescence; beyond 3SD, as % of vehicle-control signal; activation over 3SD threshold, % at 10 µM; 1,200 compounds, 28% hits; shares compounds with KCNQ2 pot;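 active = fluorescence ratio rise of at least 3 SD of vehicle wells above their mean, in both replicate wells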
KCNQ2 pot confirm – confirmation of rat KCNQ2 potassium channel potentiators | CHO-KCNQ2 cells, FluxOR thallium flux fluorescence | 1,200 compounds, 68% hits | shares compounds with KCNQ2 pot | potentiation, less the hit threshold, % at 10 µM;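 active = fluorescence ratio rising 3 SD or more over the vehicle control mean in both replicates, plus primary screen hit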;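 also: peak minus minimum thallium fluorescence divided by baseline after K/Tl stimulus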
Kir21 spec – mouse Kir2.1 off-target activity of KCNQ2 potentiators; shares compounds with KCNQ2 pot; HEK293 Kir2.1, FluxOR thallium flux fluorescence; activity over 3SD threshold, % at 10 µM; 1,200 compounds, 2% hits; AID 2345;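 active = fluorescence ratio rise of at least 3 SD above the vehicle-control mean, seen in both replicates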
KCNQ2 W236L pot – potentiates the retigabine-insensitive rat KCNQ2 W236L mutant channel; shares compounds with KCNQ2 pot; CHO KCNQ2-W236L, automated patch clamp current; current increase over 3SD of negative controls (%), active compounds read high, % at 25 µM; 940 compounds, 10% hits;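 active = current increase at least 3 SD of the untreated controls above them in both duplicate recordings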
Target sequence (O88943 whole entry W236L, looked up): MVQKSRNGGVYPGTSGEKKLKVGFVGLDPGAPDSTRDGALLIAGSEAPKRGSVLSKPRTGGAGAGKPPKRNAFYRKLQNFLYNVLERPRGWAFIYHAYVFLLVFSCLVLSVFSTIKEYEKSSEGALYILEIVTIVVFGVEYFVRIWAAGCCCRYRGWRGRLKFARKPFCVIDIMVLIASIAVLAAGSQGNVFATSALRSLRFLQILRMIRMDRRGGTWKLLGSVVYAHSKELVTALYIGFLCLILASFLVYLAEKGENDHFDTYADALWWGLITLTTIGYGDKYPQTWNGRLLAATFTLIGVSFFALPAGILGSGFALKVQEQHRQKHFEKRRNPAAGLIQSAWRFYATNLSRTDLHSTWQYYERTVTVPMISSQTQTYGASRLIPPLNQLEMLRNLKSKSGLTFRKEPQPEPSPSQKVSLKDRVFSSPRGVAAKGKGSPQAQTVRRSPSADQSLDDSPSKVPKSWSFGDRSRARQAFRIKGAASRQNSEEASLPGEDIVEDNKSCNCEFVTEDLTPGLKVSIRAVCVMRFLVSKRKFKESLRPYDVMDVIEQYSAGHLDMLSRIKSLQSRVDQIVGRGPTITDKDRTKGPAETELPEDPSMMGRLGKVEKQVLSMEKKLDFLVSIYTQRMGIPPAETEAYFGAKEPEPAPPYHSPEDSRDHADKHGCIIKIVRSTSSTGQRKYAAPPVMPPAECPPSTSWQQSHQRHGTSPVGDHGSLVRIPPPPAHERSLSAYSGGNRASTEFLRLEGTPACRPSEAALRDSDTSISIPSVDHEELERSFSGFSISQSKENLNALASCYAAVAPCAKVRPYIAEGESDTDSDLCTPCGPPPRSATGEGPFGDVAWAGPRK
Large screens that a line does not name were inactive (follow-up assays come after a bar, where shown).

O=C(Nc1ccccc1-c1ccccc1)C1CCCN(c2ncccn2)C1 (stereo not given)	none (no result: KCNQ2 pot)
Clc1ccc(OCCCNCc2ccccc2)c(Br)c1	none (no result: KCNQ2 pot) | Kir21 conf inh 9.5% | HEK293 Tl flux 74.0%
CCN(CC(=O)Nc1ccccc1C(F)(F)F)C(=O)c1cc(-c2cccs2)nn1-c1ccccc1	none (no result: KCNQ2 pot)
CCN1/C(=C\c2ccc3cc(C)ccc3[n+]2CC)Sc2cc(C)c(C)cc21	none (no result: KCNQ2 pot)
Cn1c(SCCC#N)nnc1-c1ccc(F)cc1	none
CCC(C)NC(=S)N1CCN(C)CC1 (stereo not given)	none
Cc1ccc2c(c1)-c1c(cnn1CC(=O)O)CO2	none (no result: KCNQ2 pot)
Cc1onc(-c2ccccc2)c1CNS(=O)(=O)c1ccccc1[N+](=O)[O-]	none | Kir21 conf inh 60% | HEK293 Tl flux inactive
Cc1ccc(CS/C(Nc2ccccc2C)=C(\C#N)C(=O)NCc2ccco2)c(C)c1	none (no result: KCNQ2 pot)
COc1ccc(S(=O)(=O)Nc2cc(Cl)ccc2OC)cc1	none (no result: KCNQ2 pot)
O=C(N/C=C\c1ccccc1)NCc1ccc(Cl)cc1Cl	none (no result: KCNQ2 pot)
Cc1ccc(NC(=O)C2CC(=O)Nc3nncn32)cc1 (stereo not given)	none (no result: KCNQ2 pot)
COc1ccc(CNCc2ccc(OC)c3ccccc23)cc1	none | Kir21 conf inh 20% | HEK293 Tl flux inactive
O=C(NC(=S)NCc1ccccc1)c1ccc(Br)o1	KCNQ2 pot 13 | Kir21 conf inh inactive | HEK293 Tl flux 330.0% | CHO-K1 ctr inactive | KCNQ1 sel pot inactive | KCNQ2 pot confirm 52.7 | Kir21 spec inactive | KCNQ2 W236L pot inactive
Clc1ccc(Nc2ccc(Cl)nn2)cc1	KCNQ2 pot 6.6 | Kir21 conf inh inactive | HEK293 Tl flux inactive | CHO-K1 ctr 17 | KCNQ1 sel pot 36 | KCNQ2 pot confirm 14 | Kir21 spec inactive | KCNQ2 W236L pot 25%
Cc1cccc(NC(=O)CCN2CCC(C)CC2)c1	none
COc1ccc(-c2cc(-c3cc(C)ccc3O)[nH]n2)cc1	none
O=c1c2cc(Br)ccc2nc(-c2ccccc2)n1O	KCNQ2 pot 7.8 | Kir21 conf inh inactive | HEK293 Tl flux 426% | CHO-K1 ctr inactive | KCNQ1 sel pot inactive | KCNQ2 pot confirm 50 | Kir21 spec inactive | KCNQ2 W236L pot inactive
O=[N+]([O-])c1cc(Br)c(Nc2ccccc2)c([N+](=O)[O-])c1	none (no result: KCNQ2 pot)
COc1cccc(CC(NC(C)=O)C(=O)NC2CCN(C(=O)c3ccncc3)CC2)c1OC (stereo not given)	none (no result: KCNQ2 pot)
Oc1c(N=Nc2ccccn2)ccc2ccccc12	KCNQ2 pot 5.9 | Kir21 conf inh inactive | HEK293 Tl flux inactive | CHO-K1 ctr 91 | KCNQ1 sel pot inactive | KCNQ2 pot confirm 28 | Kir21 spec inactive | KCNQ2 W236L pot inactive
COc1cccc(-c2nc(-c3ccccc3)c(-c3ccccc3)[nH]2)c1OCC(=O)O	none (no result: KCNQ2 pot)
COc1ccc(NC(C)=O)cc1S(=O)(=O)N1CCN(C/C=C/c2ccccc2)CC1	none (no result: KCNQ2 pot)
Cc1cccc(C)c1NC(=O)c1ccc(-n2cnnn2)cc1	KCNQ2 pot 13 | Kir21 conf inh inactive | HEK293 Tl flux inactive | CHO-K1 ctr inactive | KCNQ1 sel pot inactive | KCNQ2 pot confirm inactive | Kir21 spec inactive
Cc1cccc2cc(CNCc3ccccc3)c(Cl)nc12	none (no result: KCNQ2 pot)
O=S(=O)(NCc1csc(-c2cccnc2)n1)c1ccc(Br)cc1	none | Kir21 conf inh 72% | HEK293 Tl flux inactive
O=C(CCn1cccn1)Nc1ccc2c(c1)OCO2	none
COc1ccccc1CNCc1ccc(OC)c2ccccc12	none | Kir21 conf inh 36% | HEK293 Tl flux inactive
CCC(C)(C)NC(=O)C(c1ccc(C)cc1)N(Cc1ccco1)C(=O)CCC(=O)Nc1nccs1 (stereo not given)	none (no result: KCNQ2 pot)
COc1ccc(S(=O)(=O)N2CCC(C(=O)NCc3cccs3)CC2)cc1	none
CCCCc1cc(=O)oc2cc(C)cc(OC(C)C(=O)NC(Cc3c[nH]c4ccc(O)cc34)C(=O)O)c12 (stereo not given)	none (no result: KCNQ2 pot)
COc1ccc(Nc2nc(N3CCOCC3)nc(N3CCOCC3)n2)cc1Cl	none
Cn1ncc(Br)c1N1C(=O)CCC1=O	none (no result: KCNQ2 pot)
CC[C@@H](C)[C@H](CN[C@H](CNC)C(C)C)NC[C@@H](C)c1ccc(CC(C)C)cc1	none (no result: KCNQ2 pot) | Kir21 conf inh 26% | HEK293 Tl flux inactive
CN(C)CC#CCOC(c1ccccc1)c1ccccc1	none (no result: KCNQ2 pot) | Kir21 conf inh 50% | HEK293 Tl flux inactive
O=C(CSc1nc2ccsc2c(=O)n1NC(=O)c1ccccc1)Nc1nccs1	none (no result: KCNQ2 pot)
CC(NCCC(c1ccccc1)c1ccccc1)c1ccccc1 (stereo not given)	none | Kir21 conf inh 43.5% | HEK293 Tl flux inactive
Cn1cnc([N+](=O)[O-])c1NC(C)(C)C	none
CC1CCN(CCCNC(=O)C2CCC(CNS(=O)(=O)c3ccccc3)CC2)CC1 (stereo not given)	none
COC(=O)c1c(-c2ccc(Br)cc2)csc1NC(=O)Cc1ccc(OC)c(OC)c1	none (no result: KCNQ2 pot)
CSc1nsc(NC(=O)OCc2ccc(Cl)cc2)n1	KCNQ2 pot 5.8 | Kir21 conf inh inactive | HEK293 Tl flux inactive | CHO-K1 ctr 89 | KCNQ1 sel pot inactive | KCNQ2 pot confirm inactive | Kir21 spec inactive
COc1ccc(C)cc1NC(=O)C(=O)NNC(=O)c1ccco1	KCNQ2 pot 15 | Kir21 conf inh inactive | HEK293 Tl flux 359% | CHO-K1 ctr 3.4 | KCNQ1 sel pot inactive | KCNQ2 pot confirm 54 | Kir21 spec inactive | KCNQ2 W236L pot inactive
COc1ccc(C(=O)NNC(=O)Cc2ccc([N+](=O)[O-])cc2)cc1	none
CCOc1cc(CNCc2cccnc2)cc(Br)c1OCC(N)=O	none
C[C@@H]1C(=O)O[C@H]2[C@H](O)[C@@]34[C@H]5C[C@@H](C(C)(C)C)[C@]36[C@@H](OC(=O)[C@@H]6O)O[C@@]4(C(=O)O5)[C@@]12O	none
Cc1ccc(C(=O)NNC(=S)NC(=O)c2ccccc2)cc1	none | Kir21 conf inh inactive | HEK293 Tl flux inactive
O=C(OCc1ccccn1)c1ccc(COc2ccc3ccccc3c2)o1	KCNQ2 pot 5.4 | Kir21 conf inh inactive | HEK293 Tl flux inactive | CHO-K1 ctr inactive | KCNQ1 sel pot inactive | KCNQ2 pot confirm inactive | Kir21 spec inactive
CCNC(=S)/N=C(/Nc1ccc(OC)cc1)Nc1nc(C)cc(C)n1	none (no result: KCNQ2 pot)
CCCCN(C)C(=O)c1cc2c(s1)-c1ccccc1S(=O)(=O)C2	none (no result: KCNQ2 pot)
COc1ccc(CNC(=O)Cn2cc3c(n2)CCCCC3)cc1	none
CC(=O)Nc1ccc(/C=N/N2C(=O)NC(C)(c3ccc(OC(F)F)cc3)C2=O)cc1 (stereo not given)	KCNQ2 pot 18 | Kir21 conf inh inactive | HEK293 Tl flux inactive | CHO-K1 ctr inactive | KCNQ1 sel pot 11 | KCNQ2 pot confirm 24 | Kir21 spec inactive | KCNQ2 W236L pot inactive

From PubChem BioAssay
